Test results published in PMC7862700, “An all-to-all approach to the identification of sequence-specific readers for epigenetic DNA modifications on cytosine”.

Experiments:
Experiment in all cases: DAPPL (digital affinity profiling via proximity ligation, sequencing); 10 mM Tris-HCl pH 7.5, 50 mM NaCl, 1 mM DTT, 4% glycerol, room temperature, 30 min; GST-TFs on glutathione beads, 16-mer random dsDNA library, 0.1% formaldehyde crosslink after washing; high values mean tight binding
[1] = molecular target: SPI1 (Homo sapiens, UniProt P17947 1-270); conditions: protein: recombinant; tags: N-terminal GST; dsDNA, one strand shown
Procedure, shortened: (§1)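 Each value of binding signal is a hexamer's read frequency for a factor divided by the same hexamer's frequency in the tag-only sample. Barcoded, bead-captured GST fusions of human transcription factors made in yeast were pooled with that sample and incubated with 200 nmole of a random double-stranded 16-mer DNA library in Tris/NaCl/DTT/glycerol buffer at room temperature for 30 min. Washing, 0.1% formaldehyde crosslinking, proximity ligation, PCR and Illumina NextSeq500 sequencing followed.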

[2] = molecular target: HSF1 (Homo sapiens, UniProt Q00613 1-529); conditions: protein: recombinant; tags: N-terminal GST; chain copies: 3; dsDNA, one strand shown
Procedure, shortened: as §1

[3] = molecular target: T1, SPIC (Homo sapiens, UniProt Q8N5J4 1-248); conditions: protein: recombinant; tags: N-terminal GST; dsDNA, one strand shown
T1 sequence: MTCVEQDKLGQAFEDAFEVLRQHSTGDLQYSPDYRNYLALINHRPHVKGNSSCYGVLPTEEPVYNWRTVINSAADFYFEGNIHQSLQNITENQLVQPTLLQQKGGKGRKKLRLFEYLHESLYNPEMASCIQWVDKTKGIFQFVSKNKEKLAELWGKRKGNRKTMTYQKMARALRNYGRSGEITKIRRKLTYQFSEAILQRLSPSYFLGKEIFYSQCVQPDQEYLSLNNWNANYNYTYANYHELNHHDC
Procedure, shortened: as §1

[4] = molecular target: T2, ELK3 (Homo sapiens, UniProt P41970 1-407); conditions: protein: recombinant; tags: N-terminal GST; dsDNA, one strand shown
T2 sequence: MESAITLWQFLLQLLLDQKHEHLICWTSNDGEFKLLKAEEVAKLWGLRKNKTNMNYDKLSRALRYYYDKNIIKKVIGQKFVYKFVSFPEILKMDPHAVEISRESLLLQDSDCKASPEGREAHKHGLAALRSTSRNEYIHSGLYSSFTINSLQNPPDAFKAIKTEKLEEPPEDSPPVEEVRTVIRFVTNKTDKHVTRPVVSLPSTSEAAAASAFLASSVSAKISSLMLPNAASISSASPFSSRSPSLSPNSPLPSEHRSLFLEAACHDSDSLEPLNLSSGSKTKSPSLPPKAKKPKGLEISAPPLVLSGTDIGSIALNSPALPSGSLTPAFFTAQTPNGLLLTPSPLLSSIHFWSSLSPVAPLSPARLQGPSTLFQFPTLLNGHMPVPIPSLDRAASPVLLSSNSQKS
Procedure, shortened: as §1

[5] = molecular target: CRX (Homo sapiens, UniProt O43186 1-299); conditions: protein: recombinant; tags: N-terminal GST; dsDNA, one strand shown
Procedure, shortened: as §1

[6] = molecular target: T3, ELF5 (Homo sapiens, UniProt Q9UKW6-2 1-255); conditions: protein: recombinant; tags: N-terminal GST; dsDNA, one strand shown
T3 sequence: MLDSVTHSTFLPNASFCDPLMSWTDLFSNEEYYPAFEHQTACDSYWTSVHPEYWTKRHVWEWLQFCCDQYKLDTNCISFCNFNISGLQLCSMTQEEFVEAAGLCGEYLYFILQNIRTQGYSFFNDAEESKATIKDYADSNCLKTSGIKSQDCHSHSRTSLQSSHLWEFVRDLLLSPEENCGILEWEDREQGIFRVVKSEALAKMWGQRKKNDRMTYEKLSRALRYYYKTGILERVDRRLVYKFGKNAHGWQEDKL
Procedure, shortened: as §1

[7] = molecular target: T4, FLI1 (Homo sapiens, UniProt Q01543 1-452); conditions: protein: recombinant; tags: N-terminal GST; dsDNA, one strand shown
T4 sequence: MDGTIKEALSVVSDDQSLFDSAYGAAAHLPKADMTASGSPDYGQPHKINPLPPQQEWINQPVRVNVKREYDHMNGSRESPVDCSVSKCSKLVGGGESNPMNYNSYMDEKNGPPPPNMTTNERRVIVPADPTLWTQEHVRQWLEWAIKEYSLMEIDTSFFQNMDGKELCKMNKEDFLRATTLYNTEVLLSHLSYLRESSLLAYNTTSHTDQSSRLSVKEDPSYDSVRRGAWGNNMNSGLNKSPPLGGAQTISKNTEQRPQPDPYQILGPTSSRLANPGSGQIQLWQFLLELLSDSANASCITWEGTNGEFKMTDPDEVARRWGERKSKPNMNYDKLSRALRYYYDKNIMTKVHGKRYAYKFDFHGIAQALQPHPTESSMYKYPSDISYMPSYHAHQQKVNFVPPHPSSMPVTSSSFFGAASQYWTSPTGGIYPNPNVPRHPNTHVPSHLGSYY
Procedure, shortened: as §1

Chain of CRX (O43186 whole entry): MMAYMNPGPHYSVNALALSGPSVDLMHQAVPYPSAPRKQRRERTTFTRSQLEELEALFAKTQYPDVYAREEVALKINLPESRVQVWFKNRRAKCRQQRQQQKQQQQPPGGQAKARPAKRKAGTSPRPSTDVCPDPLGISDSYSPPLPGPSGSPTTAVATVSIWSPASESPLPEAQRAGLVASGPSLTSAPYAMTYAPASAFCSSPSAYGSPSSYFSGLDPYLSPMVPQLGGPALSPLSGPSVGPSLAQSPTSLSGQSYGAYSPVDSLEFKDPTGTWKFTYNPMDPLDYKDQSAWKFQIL
Chain of HSF1 (Q00613 whole entry): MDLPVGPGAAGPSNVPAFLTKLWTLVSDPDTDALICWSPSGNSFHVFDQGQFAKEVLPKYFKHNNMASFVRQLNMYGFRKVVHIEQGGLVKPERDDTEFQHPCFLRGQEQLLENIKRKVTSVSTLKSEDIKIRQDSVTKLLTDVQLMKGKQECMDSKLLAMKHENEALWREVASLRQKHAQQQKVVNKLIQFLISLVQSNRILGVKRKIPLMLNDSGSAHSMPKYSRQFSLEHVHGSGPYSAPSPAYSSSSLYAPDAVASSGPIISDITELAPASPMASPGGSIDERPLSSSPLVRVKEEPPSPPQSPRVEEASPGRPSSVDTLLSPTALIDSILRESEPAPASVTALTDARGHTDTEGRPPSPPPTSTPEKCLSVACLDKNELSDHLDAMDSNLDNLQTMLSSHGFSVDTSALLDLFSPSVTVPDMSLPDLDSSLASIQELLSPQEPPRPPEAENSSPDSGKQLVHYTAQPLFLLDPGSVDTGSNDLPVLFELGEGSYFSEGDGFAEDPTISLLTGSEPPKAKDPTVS

Sequence | binding signal [1] | binding signal [2] | binding signal [3] | binding signal [4] | binding signal [5] | binding signal [6] | binding signal [7]
TGGCGA | 1.03 fold enrichment (6-mer frequency, TF over GST control) | 1.03 fold enrichment (6-mer frequency, TF over GST control) | 1.08 fold enrichment (6-mer frequency, TF over GST control) | – | – | – | –
TGTAAG | 1.12 fold enrichment (6-mer frequency, TF over GST control) | 1.09 fold enrichment (6-mer frequency, TF over GST control) | 1.22 fold enrichment (6-mer frequency, TF over GST control) | 1.11 fold enrichment (6-mer frequency, TF over GST control) | 1.32 fold enrichment (6-mer frequency, TF over GST control) | 1.11 fold enrichment (6-mer frequency, TF over GST control) | –
GGTAAA | 1.04 fold enrichment (6-mer frequency, TF over GST control) | 1.04 fold enrichment (6-mer frequency, TF over GST control) | – | 1.04 fold enrichment (6-mer frequency, TF over GST control) | 1.07 fold enrichment (6-mer frequency, TF over GST control) | 1.1 fold enrichment (6-mer frequency, TF over GST control) | –
CCCAAA | 1.15 fold enrichment (6-mer frequency, TF over GST control) | 1.13 fold enrichment (6-mer frequency, TF over GST control) | 1.04 fold enrichment (6-mer frequency, TF over GST control) | 1.1 fold enrichment (6-mer frequency, TF over GST control) | 1.13 fold enrichment (6-mer frequency, TF over GST control) | 1.06 fold enrichment (6-mer frequency, TF over GST control) | –
AGAGCT | 1.01 fold enrichment (6-mer frequency, TF over GST control) | 1.05 fold enrichment (6-mer frequency, TF over GST control) | 1.04 fold enrichment (6-mer frequency, TF over GST control) | – | 1.14 fold enrichment (6-mer frequency, TF over GST control) | – | –
AAGATC | 1.04 fold enrichment (6-mer frequency, TF over GST control) | 1.35 fold enrichment (6-mer frequency, TF over GST control) | 1.19 fold enrichment (6-mer frequency, TF over GST control) | 1.02 fold enrichment (6-mer frequency, TF over GST control) | 1.37 fold enrichment (6-mer frequency, TF over GST control) | 1 fold enrichment (6-mer frequency, TF over GST control) | –
TAGGAT | – | 1.35 fold enrichment (6-mer frequency, TF over GST control) | 1.06 fold enrichment (6-mer frequency, TF over GST control) | 1.03 fold enrichment (6-mer frequency, TF over GST control) | 1.81 fold enrichment (6-mer frequency, TF over GST control) | 1.06 fold enrichment (6-mer frequency, TF over GST control) | –
TGAAAT | 1.02 fold enrichment (6-mer frequency, TF over GST control) | 1.02 fold enrichment (6-mer frequency, TF over GST control) | 1.01 fold enrichment (6-mer frequency, TF over GST control) | – | 1.03 fold enrichment (6-mer frequency, TF over GST control) | – | –
CGAACG | – | 1.2 fold enrichment (6-mer frequency, TF over GST control) | 1.11 fold enrichment (6-mer frequency, TF over GST control) | – | – | – | –
TCACGG | 1.01 fold enrichment (6-mer frequency, TF over GST control) | – | – | 1 fold enrichment (6-mer frequency, TF over GST control) | – | 1.13 fold enrichment (6-mer frequency, TF over GST control) | 1.06 fold enrichment (6-mer frequency, TF over GST control)
AGCAAA | 1.04 fold enrichment (6-mer frequency, TF over GST control) | 1.18 fold enrichment (6-mer frequency, TF over GST control) | – | 1.04 fold enrichment (6-mer frequency, TF over GST control) | 1.05 fold enrichment (6-mer frequency, TF over GST control) | 1 fold enrichment (6-mer frequency, TF over GST control) | –
GAGCTT | – | 1.2 fold enrichment (6-mer frequency, TF over GST control) | 1.09 fold enrichment (6-mer frequency, TF over GST control) | 1.02 fold enrichment (6-mer frequency, TF over GST control) | 1.43 fold enrichment (6-mer frequency, TF over GST control) | – | –
ACTGGA | 1.1 fold enrichment (6-mer frequency, TF over GST control) | 1.56 fold enrichment (6-mer frequency, TF over GST control) | 1.16 fold enrichment (6-mer frequency, TF over GST control) | 1.01 fold enrichment (6-mer frequency, TF over GST control) | 1.19 fold enrichment (6-mer frequency, TF over GST control) | – | –
AGCGAT | 1.07 fold enrichment (6-mer frequency, TF over GST control) | 1.1 fold enrichment (6-mer frequency, TF over GST control) | 1.11 fold enrichment (6-mer frequency, TF over GST control) | 1.23 fold enrichment (6-mer frequency, TF over GST control) | 1.29 fold enrichment (6-mer frequency, TF over GST control) | – | –
TGGGAA | 1.21 fold enrichment (6-mer frequency, TF over GST control) | 1.05 fold enrichment (6-mer frequency, TF over GST control) | 1.03 fold enrichment (6-mer frequency, TF over GST control) | 1 fold enrichment (6-mer frequency, TF over GST control) | – | 1.15 fold enrichment (6-mer frequency, TF over GST control) | –
ATAATG | 1.07 fold enrichment (6-mer frequency, TF over GST control) | 1.25 fold enrichment (6-mer frequency, TF over GST control) | 1.21 fold enrichment (6-mer frequency, TF over GST control) | 1.22 fold enrichment (6-mer frequency, TF over GST control) | 1.52 fold enrichment (6-mer frequency, TF over GST control) | 1.07 fold enrichment (6-mer frequency, TF over GST control) | –
TAGTAG | – | 1.2 fold enrichment (6-mer frequency, TF over GST control) | 1.02 fold enrichment (6-mer frequency, TF over GST control) | – | 1.25 fold enrichment (6-mer frequency, TF over GST control) | – | –
CGAATC | – | 1.38 fold enrichment (6-mer frequency, TF over GST control) | 1 fold enrichment (6-mer frequency, TF over GST control) | – | 1.12 fold enrichment (6-mer frequency, TF over GST control) | – | –
ACTGGT | 1.1 fold enrichment (6-mer frequency, TF over GST control) | – | 1.07 fold enrichment (6-mer frequency, TF over GST control) | 1.08 fold enrichment (6-mer frequency, TF over GST control) | – | 1.03 fold enrichment (6-mer frequency, TF over GST control) | –
CGCCCA | – | – | 1.06 fold enrichment (6-mer frequency, TF over GST control) | 1.04 fold enrichment (6-mer frequency, TF over GST control) | – | – | –
AGCACA | 1.06 fold enrichment (6-mer frequency, TF over GST control) | – | 1.02 fold enrichment (6-mer frequency, TF over GST control) | 1.06 fold enrichment (6-mer frequency, TF over GST control) | – | 1.05 fold enrichment (6-mer frequency, TF over GST control) | –
TGCAGC | 1.02 fold enrichment (6-mer frequency, TF over GST control) | – | 1.22 fold enrichment (6-mer frequency, TF over GST control) | 1.07 fold enrichment (6-mer frequency, TF over GST control) | – | – | –
CGCGCC | – | – | 1.23 fold enrichment (6-mer frequency, TF over GST control) | 1.05 fold enrichment (6-mer frequency, TF over GST control) | – | 1.03 fold enrichment (6-mer frequency, TF over GST control) | –
GTGCAT | 1.15 fold enrichment (6-mer frequency, TF over GST control) | – | 1.28 fold enrichment (6-mer frequency, TF over GST control) | 1.16 fold enrichment (6-mer frequency, TF over GST control) | – | 1.02 fold enrichment (6-mer frequency, TF over GST control) | –
TGTTGT | 1.1 fold enrichment (6-mer frequency, TF over GST control) | – | 1.23 fold enrichment (6-mer frequency, TF over GST control) | 1.05 fold enrichment (6-mer frequency, TF over GST control) | – | 1.05 fold enrichment (6-mer frequency, TF over GST control) | –
